In PubChem BioAssay (EPA / NIEHS) one finds outcome and AC50 data, which are given here for 24 compounds.

Calls of active or inactive are those of the source. Rule for the calls: active = hit-call score of the fitted dose curve at least 0.9, where 1 is the maximum; inactive = score below 0.9.

Assay [1] is described as follows: APR_HepG2_CellCycleArrest_24hr: Apredica 24-hour HepG2 Assay for Cell Cycle Arrest (AID 2282905).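 Note: cell cycle arrest scored as ratio of 2N to 4N nuclear DNA content.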 As to conditions: imaging, actives raise or lower the signal. In outline: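 Compounds at 0.39–200 uM (0.5% DMSO) for 24 h, then fixed and Hoechst 33342 stained. Cell-cycle analysis of nuclear DNA content by high-content imaging, fitted bidirectionally versus DMSO.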

Assay [2] is described as follows: APR_HepG2_NuclearSize_24hr: Apredica 24-hour HepG2 Assay for Nuclear Size (AID 2282907). As to conditions: high-content imaging, actives raise or lower the signal. In outline:
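HepG2 cells exposed 24 h to compounds at 0.39–200 uM (0.5% DMSO), fixed, Hoechst 33342 stained and imaged at 20x; nuclear diameter measured by automated image analysis, fitted bidirectionally against DMSO controls.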

The nature of assay [3]: APR_HepG2_CellLoss_24hr: Apredica 24-hour HepG2 Assay for Cell Loss (AID 2282908).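 For AC50: fit in both directions so a hit may be cell loss or gain.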 As to conditions: high-content imaging. In outline:
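HepG2 cells exposed 24 hr to 0.39–200 uM compound in duplicate at 0.5% v/v final DMSO. Cells fixed in 3.7% formaldehyde and Hoechst 33342-stained. Cell number came from nuclear imaging at 20x. Bidirectional fit versus DMSO.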

Assay [4] in a line: APR_HepG2_MitoticArrest_24hr: Apredica 24-hour HepG2 Assay for Mitotic Arrest (AID 2282910). As to conditions: high-content imaging, actives raise or lower the signal. In outline:
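HepG2 human liver cells were exposed to compounds at 0.39–200 uM (10 concentrations, duplicate) in 0.5% v/v DMSO for 24 hr, then fixed and immunostained for phospho-histone H3 with Hoechst 33342. Mitotic arrest came from HCS fluorescent imaging, fitted bidirectionally against DMSO.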

A short description of assay [5]: APR_HepG2_MitoMembPot_24hr: Apredica 24-hour HepG2 Assay for Mitochondrial Membrane Potential (AID 2282911). As to conditions: imaging, actives raise or lower the signal. In outline:
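Human hepatoma HepG2 cultures received ten compound concentrations up to 200 uM for 24 hr. Membrane-potential dye signal, captured by automated fluorescence microscopy, was scored for gain or loss against DMSO controls.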

Assay [6] is described as follows: APR_HepG2_MitoMass_24hr: Apredica 24-hour HepG2 Assay for Mitochondrial Mass (AID 2282912). As to conditions: high-content imaging, actives raise or lower the signal. In outline: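 HepG2 cells exposed 24 hr to 0.39–200 uM compound, 0.5% v/v DMSO, in duplicate. Stained before fixation with 250 nM MitoTracker Red CMXRos for 30 min, then imaged at 20x with Hoechst nuclei. Fitted in both directions against DMSO.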

Assay [7] can be described thus: APR_HepG2_p53Act_24hr: Apredica 24-hour HepG2 Assay for p53 Activation (AID 2282913).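 Note: p53 protein immunofluorescence averaged per cell in HepG2 with Hoechst nuclei.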 As to conditions: high-content imaging, actives raise or lower the signal. In outline: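 Automated fluorescence imaging quantifies p53 immunostaining in HepG2 cells after a 24 hr exposure (0.39–200 uM, duplicate, 0.5% DMSO). Nuclei are located by Hoechst 33342 staining.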
Assay [8] can be described thus: APR_HepG2_CellCycleArrest_72hr: Apredica 72-hour HepG2 Assay for Cell Cycle Arrest (AID 2282914). As to conditions: high-content imaging, actives raise or lower the signal. In outline: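 Cell cycle arrest in HepG2 was scored from nuclear DNA content after 72 hr compound treatment (0.39–200 uM). Activity, either gain or loss, was fitted against the DMSO baseline.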

Assay [9] is described as follows: APR_HepG2_CellLoss_72hr: Apredica 72-hour HepG2 Assay for Cell Loss (AID 2282915). As to conditions: high-content imaging. In outline: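 HepG2 cells were exposed for 72 hr to compounds at 0.39–200 uM (ten concentrations, duplicate) in 0.5% v/v final DMSO. Nuclei were stained with Hoechst 33342 after 3.7% formaldehyde fixation, imaged at 20x, and counted; fits bidirectional versus DMSO.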

As to `CC(C)(O)c1coc(S(=O)(=O)NC(=O)Nc2c3c(cc4c2CCC4)CCC3)c1`, the outcome in [1], in [2], in [3], in [4], in assay [5] and in assay [6] was inactive. Besides, the result in assay [7], in assay [8] and in [9] was inactive.

Take `Cn1cnc([N+](=O)[O-])c1Sc1ncnc2nc[nH]c12`: the compound was called inactive in assay [1], in assay [2], in assay [3], in [4], in [5] and in assay [6]. Further, the result in assay [7] and in assay [8] was inactive. Besides, the AC50 in assay [9] was 44.8 µM (active).

Turning to `CC[C@H](C)C(=O)O[C@H]1C[C@@H](C)C=C2C=C[C@H](C)[C@H](CC[C@@H]3C[C@@H](O)CC(=O)O3)[C@H]21`, the compound was classed as inactive in [1], in assay [2], in assay [7] and in assay [8]. Besides, the AC50 in assay [3] is 82 µM (active); in assay [4] it was 28.9 µM (active); in assay [5], 48.8 µM (active); in [6] it was 5.52 µM (active); in assay [9] it was 31.1 µM (active).

Take `NC(=O)NO`: the result in assay [1], in assay [2], in assay [3], in assay [4], in assay [5] and in [6] was inactive. Moreover, the call in assay [7] and in assay [9] was inactive.

For `CCCN(C1CCN(C(=O)C2CCNCC2)CC1)[C@@H]1CCc2ccc(OC)cc2C1`, the outcome in assay [1], in assay [2], in assay [5] and in assay [7] was inactive. Further, the AC50 in assay [3] was 100 µM (active); in [4], 67.5 µM (active); in assay [6], 100 µM (active); in [9], 95 µM (active).

With `CCOC(=O)c1ccc(C2CCC(NC[C@H](O)COc3ccc(O)c(NS(C)(=O)=O)c3)CC2)cc1` (some centres not stated), the compound was called inactive in assay [1], in assay [2] and in [8]. Moreover, the AC50 in assay [3] was 32.3 µM (active); in assay [4], 27.5 µM (active); in [5], 86.9 µM (active); in [6] it was 28.1 µM (active); in assay [7], 26.2 µM (active); in assay [9] it was 25 µM (active).

Consider `O=C(O)CCN(C1(C(=O)NO)CCCC1)S(=O)(=O)c1ccc(Oc2ccc(F)cc2)cc1`, for which the call in assay [1], in assay [2], in assay [3], in assay [4], in assay [5] and in assay [6] was inactive. The result in assay [7] and in assay [9] was inactive.

For the compound `CCN(C(=O)c1cc(C)cc(OC[C@H](C)Nc2ccncc2)c1)C(C)C`, the compound was classed as inactive in [1], in assay [2], in assay [3], in assay [4], in [5] and in assay [6]. The outcome in [7], in assay [8] and in [9] was inactive.

For `O=C(O)c1cccc(N(Cc2cccnc2)c2ccc(OC(F)F)c(OC(F)F)c2)c1`, the compound was called inactive in [1], in [2] and in assay [8]. Further, the AC50 in assay [3] was 43.6 µM (active); in assay [4], 10.4 µM (active); in [5] it was 0.0349 µM (active); in [6] it was 13.3 µM (active); in assay [7] it was 5.63 µM (active); in assay [9], 23.5 µM (active).

Turning to `CCCCCCCCCCCCCCCO`, the AC50 in [1] is 107 µM (active); in assay [9], 93.8 µM (active). Besides, the result in assay [2], in assay [3], in [4], in assay [5], in assay [6] and in [7] was inactive.

With `CC(C)CCCCCCOC(=O)c1ccc(C(=O)OCCCCCCC(C)C)c(C(=O)OCCCCCCC(C)C)c1`, the result in assay [1], in assay [2], in [3], in assay [4], in assay [5] and in assay [6] was inactive. Besides, the outcome in [7] and in assay [9] was inactive.

Regarding `CC(=O)OCCC(C)C`, the compound was called inactive in assay [1], in assay [2], in assay [3], in assay [4], in assay [5] and in assay [6]. The compound was classed as inactive in assay [7], in assay [8] and in [9].

As for `COC(=O)c1c(Cl)c(Cl)c(C(=O)OC)c(Cl)c1Cl`, the compound was called inactive in assay [1], in [2], in assay [3], in assay [4], in [5] and in assay [6]. Moreover, the compound was called inactive in [7] and in assay [9].

For the compound `CCc1cc(SCc2sc(-c3ccc(C(F)(F)F)cc3)nc2CN2CCN(c3ccc(OC)cc3)CC2)ccc1OCC(=O)O`, the compound was called inactive in [1], in assay [2], in assay [5], in assay [6] and in [8]. Moreover, the AC50 was 49.7 µM (active) in assay [3], 55.9 µM (active) in assay [4], 84 µM (active) in assay [7] and 39.5 µM (active) in assay [9].

As to `O=C(O)CC(O)C(=O)O` (configuration not stated), the compound was classed as inactive in assay [1], in assay [2], in assay [3], in [4], in assay [5] and in [6]. Moreover, the compound was called inactive in assay [7], in assay [8] and in assay [9].

As for `Nc1ccc(Nc2ccccc2)cc1`, the compound was classed as inactive in assay [1], in assay [2], in assay [3], in assay [4], in assay [6] and in assay [7]. Besides, the AC50 in assay [5] was 54 µM (active); in assay [9], 40.1 µM (active).

On to `C=CCCCCCCCCC(=O)O`, for which the call in assay [1], in assay [2], in assay [3], in assay [4], in assay [5] and in assay [6] was inactive. Moreover, the compound was classed as inactive in assay [7] and in assay [9].

Take `Cn1c(=O)cc(Oc2ccc(F)cc2F)c2cnc(NCC(C)(C)O)nc21`: the outcome in [1], in assay [2], in assay [3], in assay [4], in assay [5] and in assay [6] was inactive. In addition, the compound was called inactive in [7] and in assay [9].

For the compound `CC(C)CCCCCCCOC(=O)CCCCC(=O)OCCCCCCCC(C)C`, the compound was classed as inactive in assay [1], in [2], in assay [3], in assay [4], in [5] and in assay [6]. Also, the outcome in [7] and in assay [9] was inactive.

For `CCOCCO`, the compound was called inactive in assay [1], in assay [2], in assay [3], in [4], in assay [5] and in assay [6]. For the same compound, the result in assay [7] and in [9] was inactive.

In the case of `COc1ccc2sc(C(=O)Nc3nnn[nH]3)c(OC(C)C)c2c1`, the outcome in [1], in [2], in assay [3], in assay [4], in assay [5] and in [6] was inactive. In addition, the outcome in assay [7] was inactive. Besides, in [9], the AC50 was 39.9 µM (active).

Take `COc1cccc(-c2ccc(/C=C\CN3CCCCCC3)cc2Cl)c1`: the half-maximal activity concentration (AC50) is 87.1 µM (active) in assay [1]; 59.5 µM (active) in [2]; 74.8 µM (active) in [3]; 28.5 µM (active) in [4]; 23.8 µM (active) in assay [6]; 30.8 µM (active) in [7]. For the same compound, the AC50 is 84.2 µM (active) in assay [8] and 28.6 µM (active) in [9]. In assay [5], the call was inactive.

Consider `O=C(CCCCCCCCc1cccnc1)N1CCC(C=C(c2ccccc2)c2ccccc2)CC1`, for which the compound was called inactive in assay [1], in assay [2], in [3], in assay [4], in [5] and in assay [6]. Moreover, the result in assay [7] and in [9] was inactive.

`Cn1c(=O)c2c(ncn2C)n(C)c1=O`: the call in assay [1], in [2], in assay [3], in [4], in assay [5] and in assay [6] was inactive. Besides, the outcome in assay [7] and in assay [9] was inactive.

As a reminder, the AC50 is the midpoint of the concentration-response curve, whichever way the signal moves.
